Records with an inconclusive call do not appear. Entries that show only a call come without a potency. Values without a mark were called inactive. Active and inactive are the calls of the source. The call rests on the fitted dose curve.

This is an account of results in PubChem BioAssay (Tox21).
Potency means the concentration at half of the fitted maximal effect.

Sequence of Muscarinic acetylcholine receptor M1 (Homo sapiens) (P11229 whole entry, looked up): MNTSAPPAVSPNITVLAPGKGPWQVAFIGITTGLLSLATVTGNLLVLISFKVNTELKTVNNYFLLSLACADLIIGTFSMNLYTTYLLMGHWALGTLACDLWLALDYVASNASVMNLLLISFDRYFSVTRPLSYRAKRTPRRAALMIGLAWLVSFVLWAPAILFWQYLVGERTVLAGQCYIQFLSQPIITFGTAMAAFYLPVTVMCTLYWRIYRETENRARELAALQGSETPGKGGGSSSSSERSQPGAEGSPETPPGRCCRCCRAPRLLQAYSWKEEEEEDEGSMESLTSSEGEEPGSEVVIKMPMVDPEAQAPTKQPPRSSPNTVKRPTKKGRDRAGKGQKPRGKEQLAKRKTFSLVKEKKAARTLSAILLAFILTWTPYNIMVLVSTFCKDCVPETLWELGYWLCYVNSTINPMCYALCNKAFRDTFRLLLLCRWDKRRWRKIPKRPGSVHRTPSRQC

The assay concerns the target Muscarinic acetylcholine receptor M1 (Homo sapiens) (UniProt P11229). The experiment in a line: Cholinergic receptor muscarinic 1 (CHRM1) small molecule antagonists, cell-based qHTS assay (AID 1963588). Further: nearly all actives have a fitted effect of over 40% in size. The conditions noted are these: CHRM1-CHO antagonist mode, calcium flux fluorescence; series mostly up to 61.5 µM. An excerpt: National Center for Advancing Translational Sciences [NCATS]
Division of Preclinical Innovation [DPI]
U.S. Environmental Protection Agency [EPA]
National Institutes of Environmental Health Sciences [NIEHS]
National Toxicology Program [NTP]
U.S. Food and Drug Administration [FDA]
The CHRM1 is a muscarinic receptor. This receptor plays a crucial role in learning and memory processes and has long been identified as a promising therapeutic target for the improvement of cognitive decline in Alzheimer's disease (AD). The CHRM1-CHO cell line stably expressing human muscarinic acetylcholine receptor M1 (CHRM1) can be used for screening agonists and antagonists of interactions between CHRM1 and its ligands. The CHRM1-CHO Calcium Flux Assay is a homogeneous fluorescence-based assay for detecting the intracellular calcium level using FDSS kinetic plate reader system.
Tox21 Assay Protocol Summary:
CHRM1-CHO cells were dispensed at 1000 cells/3uL/well in 1536-well black-clear bottom plates using a Multidrop Dispenser. After the assay plates were incubated at a 37 C/5% CO2 incubator for 18 h, 3 uL of Dye Loading Buffer was transferred to the assay plate by a Flying Reagent Dispenser. The assay plates were incubated at 37 C for 1h. For antagonist mode, 23 nL of compounds dissolved in DMSO, positive controls or DMSO only was transferred to the assay plate by a pin tool. After 5 min incubation at room temperature, 1.5 uL of acetylcholine at 50nM was added to each well. The fluorescence intensity in the plates was measured using FDSS 7000EX kinetic plate reader for 3 min at 1 sec intervals. Each test compound was measured at 15 concentrations in three independent runs.
For the compound `CCC(C)COC(C)=O` (stereo not given), the Potency result was “inactive”. With `COc1ccccc1OCC1CNC(=O)O1` (stereo not given), the Potency result was “inactive”. Turning to `O=C(O)Cc1ccc(OCCNC[C@H](O)c2ccccc2)cc1`, the Potency result was “inactive”. In the case of `CN(C)c1ccc(N=NS(=O)(=O)O)cc1`, the Potency entry was “inactive”. For the compound `CCCCCCCCCCC1CO1` (stereo not given), the Potency entry was “inactive”.

Take `Cc1ccc(C#N)cc1`: the Potency entry was “inactive”. Same read-out and setting: then `N#Cc1ccccc1C#N`, with “inactive”; and `CC(=O)OCC=C(C)C`, with “inactive”; and `CN1CCCN=C1/C=C/c1cccs1`, with “inactive”.

Take `Nc1ccccn1`: the Potency entry is “inactive”.

As for `CCCCCCCCCCCCCOC(=O)CCSCCC(=O)OCCCCCCCCCCCCC`, the activity, negative = inhibition was 18% [at 12.6 µM]. `OCCOCC#CCOCCO`: the Potency entry is “inactive”. As to `CC(C)=CCNc1ncnc2c1ncn2[C@@H]1O[C@H](CO)[C@@H](O)[C@H]1O`, the Potency entry was “inactive”. For the compound `O=C(Nc1cccc(C(F)(F)F)c1)c1cc(Br)cc(Br)c1O`, the Potency entry was “inactive”. On to `Cc1ccc(C(N)=O)cc1N`, for which the Potency entry was “inactive”. Take `FC(F)(Cl)C(F)(Cl)Cl`: the Potency entry is “inactive”. Consider `O=S(=O)(O)c1cc(Cl)c(Cl)cc1Cl`, for which the Potency result was “inactive”. As to `c1ccc(B(c2ccccc2)c2ccccc2)cc1`, the Potency entry is “inactive”. As to `Cn1ccc2cc3c(cc21)CCN3C(=O)Nc1cccnc1`, the activity, negative = inhibition is 8.54% [at 12.6 µM]. On to `CO[Si](C)(OC)OC`, for which the Potency result is “inactive”.

Take `NC(=O)c1cc[n+](CC2=C(C(=O)[O-])N3C(=O)[C@@H](NC(=O)Cc4cccs4)[C@H]3SC2)cc1`: the Potency entry is “inactive”. As to `CCO[C@H](Cc1ccc(OCCc2ccc(OS(C)(=O)=O)cc2)cc1)C(=O)O`, the Potency entry was “inactive”. For the compound `CCO/C=C1\N=C(c2ccccc2)OC1=O`, the Potency result is “inactive”. On to `CCC(Cl)CC(Cl)C(Cl)C(Cl)C(Cl)C(C)Cl` (stereo not given), for which the activity, negative = inhibition is -3.76% [at 12.6 µM]. In the case of `CCCc1ccccc1O`, the Potency result is “inactive”. In the case of `CCC(C)[O-].CCC(C)[O-].CCOC(=O)/C=C(/C)[O-].[Al+3]`, the Potency result was “inactive”. On to `COC(C)(C)OC`, for which the Potency result is “inactive”. Consider `CC[C@H]1O[C@]2(CC[C@@H]1C)C[C@@H]1C[C@@H](C/C=C(\C)C[C@@H](C)/C=C/C=C3\CO[C@@H]4[C@H](O)C(C)=C[C@@H](C(=O)O1)[C@]34O)O2`, for which the Potency entry was “inactive”. Consider `CCCCO`, for which the Potency entry was “inactive”. Still for that read-out and setting: for `N=C(N)N` the value was “inactive”; for `CCOC(=O)c1ccc(C#Cc2ccc3c(c2)C(C)(C)CCS3)nc1`, “inactive”.

As to `CCCNCCC`, the Potency entry is “inactive”. Turning to `CC(=O)c1ccc(C)cc1`, the Potency result is “inactive”. Take `O=C1OC(=O)c2c(Br)c(Br)c(Br)c(Br)c21`: the Potency result is “inactive”.

Take `CN(C)c1ccncc1`: the Potency result is “inactive”. For `CCN(CC)CCOC(=O)C(c1ccccc1)C1CCCCC1` (stereo not given), the Potency is 41 nM (active).

For the compound `CC(=O)c1c(C)c([N+](=O)[O-])c(C(C)(C)C)c([N+](=O)[O-])c1C`, the Potency entry is “inactive”. Same read-out and setting: for `CO[C@@]1(NC(=O)Cc2cccs2)C(=O)N2C(C(=O)O)=C(COC(N)=O)CS[C@@H]21` the value was “inactive”; for `O=C(c1ccccc1)C1CCC1`, “inactive”; for `CCCCC(CC)CN=C(N)NC(N)=NCCCCCCN=C(N)NC(N)=NCC(CC)CCCC` (stereo not given), 918 nM (active).
